Test results from PubChem BioAssay.
Results filed as inconclusive are left out. The source made the active and inactive calls. Unless noted, no cut-off is given here; in the data, nearly all actives have AC50 up to about 27 µM.

Test system: not listed separately
Assay: EMT-state selective cytotoxicity in co-culture – imaging, PC-3E GFP, TEM4-18 mCherry, primary screen (AID 1345086);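 note: cells exposed to compound for 72 h before imaging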
Settings: PC-3E GFP / TEM4-18 mCherry co-culture, imaging cell counts; measured here: mesenchymal TEM4-18 mCherry cell survival; at 1 µM

Structure (SMILES)	normalised cell number
COC(=O)[C@H](c1ccccc1Cl)N1CCc2sccc2C1	1.36
COc1ccc(/C=C/C(=O)Nc2ccccc2C(=O)O)cc1OC	0.98
CC1=C(/C=C/C(C)=C/C=C/C(C)=C\C(=O)O)C(C)(C)CCC1	1.18
Cc1cccc(C)c1NC(=O)C1CCCCN1C (stereo unspecified)	1.44
CN(C)c1nc(N(C)C)nc(N(C)C)n1	1.08
CC[C@H]1OC(=O)[C@H](C)[C@@H](O[C@H]2C[C@@](C)(OC)[C@@H](O)[C@H](C)O2)[C@H](C)[C@@H](O[C@@H]2O[C@H](C)C[C@H](N(C)C)[C@H]2O)[C@](C)(OC)C[C@@H](C)C(=O)[C@H](C)[C@@H](O)[C@]1(C)O	1.04
CNCCC(Oc1ccc(C(F)(F)F)cc1)c1ccccc1 (stereo unspecified)	1.15
CS(=O)(=O)c1ccc(C2=C(c3ccccc3)C(=O)OC2)cc1	0.92
Cc1occc(=O)c1O	1.05
Nc1ncnc2c1ncn2[C@@H]1O[C@H](CO)[C@@H](O)[C@@H]1O	0.95
CC(C)NCC(O)COc1ccc(CC(N)=O)cc1 (stereo unspecified)	1.09
C[N+]1(C)CCCC(OC(=O)C(O)(c2ccccc2)c2ccccc2)C1 (stereo unspecified)	1.37
CC(C)NCC(O)COc1cccc2ccccc12 (stereo unspecified)	1.31
CCc1ccc(CCOc2ccc(CC3SC(=O)NC3=O)cc2)nc1 (stereo unspecified)	1.27
CCCCC(=O)N(Cc1ccc(-c2ccccc2-c2nn[nH]n2)cc1)[C@H](C(=O)O)C(C)C	1.3
C[C@H]1COc2c(N3CCN(C)CC3)c(F)cc3c(=O)c(C(=O)O)cn1c23	1.13
O=[N+]([O-])c1cccc2cn[nH]c12	1.13
COc1ccc(-c2cc(=O)c3c(OC)c(OC)c(OC)c(OC)c3o2)cc1OC	1.13
CC(C(=O)O)c1ccc(-c2ccccc2)c(F)c1 (stereo unspecified)	1.18

Test system: Aerobactin synthetase IucA (Klebsiella pneumoniae)
Assay: inhibition of K. pneumoniae IucA enzyme – biochemical, Tocris library, absorbance (AID 1345561; call rule not given here;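 note: 100% = enzyme without compound and 0% = no enzyme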)
Settings: purified IucA enzyme assay, absorbance (OD) read-out; stronger effect = lower value; concentration not given here

Structure (SMILES)	remaining activity
COc1ccc(/C=C/C(=O)Nc2ccccc2C(=O)O)cc1OC	119% (inactive)
CNCCC(Oc1ccc(C(F)(F)F)cc1)c1ccccc1 (stereo unspecified)	124% (inactive)
CC(C)NCC(O)COc1ccc(CC(N)=O)cc1 (stereo unspecified)	121% (inactive)
CC(C)NCC(O)COc1cccc2ccccc12 (stereo unspecified)	97.5% (inactive)
O=[N+]([O-])c1cccc2cn[nH]c12	107% (inactive)
CC(C(=O)O)c1ccc(-c2ccccc2)c(F)c1 (stereo unspecified)	123% (inactive)

Test system: not listed separately
Assay: viability loss in pontine glioma line – cell-based, SU-DIPG-XVII, MIPE5.0, CellTiter-Glo, qHTS, dose response (AID 1347060; cut-off not given, nearly all actives have AC50 up to about 26 µM)
Settings: CellTiter-Glo ATP luminescence

Structure (SMILES)	outcome
COC(=O)[C@H](c1ccccc1Cl)N1CCc2sccc2C1	inactive
COc1ccc(/C=C/C(=O)Nc2ccccc2C(=O)O)cc1OC	inactive
CN(C)c1nc(N(C)C)nc(N(C)C)n1	inactive
CS(=O)(=O)c1ccc(C2=C(c3ccccc3)C(=O)OC2)cc1	inactive
Nc1ncnc2c1ncn2[C@@H]1O[C@H](CO)[C@@H](O)[C@@H]1O	inactive
CCc1ccc(CCOc2ccc(CC3SC(=O)NC3=O)cc2)nc1 (stereo unspecified)	inactive
C[C@H]1COc2c(N3CCN(C)CC3)c(F)cc3c(=O)c(C(=O)O)cn1c23	inactive

Test system: not listed separately
Assay: viability loss in pontine glioma line – cell-based, SU-DIPG-XIII, MIPE4.0, CellTiter-Glo, qHTS, dose response (AID 1347061; cut-off not given, nearly all actives have AC50 up to about 37 µM;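 note: cells exposed to compound for 48 hours before readout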)
Settings: CellTiter-Glo ATP luminescence

Structure (SMILES)	outcome	AC50
COc1ccc(/C=C/C(=O)Nc2ccccc2C(=O)O)cc1OC	inactive	
CS(=O)(=O)c1ccc(C2=C(c3ccccc3)C(=O)OC2)cc1	inactive	
C[C@H]1COc2c(N3CCN(C)CC3)c(F)cc3c(=O)c(C(=O)O)cn1c23	inactive	
CC(C(=O)O)c1ccc(-c2ccccc2)c(F)c1 (stereo unspecified)		16.6 µM (active)

Test system: not listed separately
Assay: viability loss in pontine glioma line – cell-based, JHH-DIPG-1, MIPE4.0, CellTiter-Glo, qHTS, dose response (AID 1347062)
Settings: JHH-DIPG-1 viability, CellTiter-Glo ATP luminescence

Structure (SMILES)	outcome
COC(=O)[C@H](c1ccccc1Cl)N1CCc2sccc2C1	inactive
CC1=C(/C=C/C(C)=C/C=C/C(C)=C\C(=O)O)C(C)(C)CCC1	inactive
O=c1ccc2ccc(O)c(O)c2o1	inactive
CN(C)c1nc(N(C)C)nc(N(C)C)n1	inactive
CC[C@H]1OC(=O)[C@H](C)[C@@H](O[C@H]2C[C@@](C)(OC)[C@@H](O)[C@H](C)O2)[C@H](C)[C@@H](O[C@@H]2O[C@H](C)C[C@H](N(C)C)[C@H]2O)[C@](C)(OC)C[C@@H](C)C(=O)[C@H](C)[C@@H](O)[C@]1(C)O	inactive
CS(=O)(=O)c1ccc(C2=C(c3ccccc3)C(=O)OC2)cc1	inactive
CCc1ccc(CCOc2ccc(CC3SC(=O)NC3=O)cc2)nc1 (stereo unspecified)	inactive
C[C@H]1COc2c(N3CCN(C)CC3)c(F)cc3c(=O)c(C(=O)O)cn1c23	inactive
CC(C(=O)O)c1ccc(-c2ccccc2)c(F)c1 (stereo unspecified)	inactive

Test system: not listed separately
Assay: viability loss in pontine glioma line – cell-based, SU-DIPG-IV, MIPE4.0, CellTiter-Glo, qHTS, dose response (AID 1347063; cut-off not given, nearly all actives have AC50 up to about 30 µM;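 note: compound exposure lasted 48 hours before the viability readout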)
Settings: CellTiter-Glo ATP luminescence

Structure (SMILES)	outcome
COC(=O)[C@H](c1ccccc1Cl)N1CCc2sccc2C1	inactive
COc1ccc(/C=C/C(=O)Nc2ccccc2C(=O)O)cc1OC	inactive
CN(C)c1nc(N(C)C)nc(N(C)C)n1	inactive
CC[C@H]1OC(=O)[C@H](C)[C@@H](O[C@H]2C[C@@](C)(OC)[C@@H](O)[C@H](C)O2)[C@H](C)[C@@H](O[C@@H]2O[C@H](C)C[C@H](N(C)C)[C@H]2O)[C@](C)(OC)C[C@@H](C)C(=O)[C@H](C)[C@@H](O)[C@]1(C)O	inactive
CS(=O)(=O)c1ccc(C2=C(c3ccccc3)C(=O)OC2)cc1	inactive
C[C@H]1COc2c(N3CCN(C)CC3)c(F)cc3c(=O)c(C(=O)O)cn1c23	inactive
